Reference: PubChem BioAssay AID493026 (Johns Hopkins Ion Channel Center, 2011)
Among all 1,000 compounds or so, about 150 (15%) were called active.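 The calls were made as follows: active = activity change at least 3 SD of negative controls below their mean in both duplicate wells; inactive = the rest.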 The full list was thinned out, with actives kept by preference.

Target: Potassium voltage-gated channel subfamily KQT member 1 (Homo sapiens) (UniProt P51787)
Assay: KCNQ1 thallium flux decrease by hits – cell-based, FluxOR thallium flux, counter-screen for KCNQ2 inhibitor project (AID 493026);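 also: CHO cells stably transfected with KCNQ1 and depolarized by potassium stimulus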;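 as to activity change, negative = inhibition: peak minus minimum fluorescence over baseline after thallium addition; 0% = vehicle negative control and -100% = blank without thallium stimulus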
Conditions: KCNQ1-expressing cells, FluxOR thallium flux fluorescence, at 10 µM; stronger effect = lower value

Chain of Potassium voltage-gated channel subfamily KQT member 1 (Homo sapiens) (P51787 whole entry, looked up): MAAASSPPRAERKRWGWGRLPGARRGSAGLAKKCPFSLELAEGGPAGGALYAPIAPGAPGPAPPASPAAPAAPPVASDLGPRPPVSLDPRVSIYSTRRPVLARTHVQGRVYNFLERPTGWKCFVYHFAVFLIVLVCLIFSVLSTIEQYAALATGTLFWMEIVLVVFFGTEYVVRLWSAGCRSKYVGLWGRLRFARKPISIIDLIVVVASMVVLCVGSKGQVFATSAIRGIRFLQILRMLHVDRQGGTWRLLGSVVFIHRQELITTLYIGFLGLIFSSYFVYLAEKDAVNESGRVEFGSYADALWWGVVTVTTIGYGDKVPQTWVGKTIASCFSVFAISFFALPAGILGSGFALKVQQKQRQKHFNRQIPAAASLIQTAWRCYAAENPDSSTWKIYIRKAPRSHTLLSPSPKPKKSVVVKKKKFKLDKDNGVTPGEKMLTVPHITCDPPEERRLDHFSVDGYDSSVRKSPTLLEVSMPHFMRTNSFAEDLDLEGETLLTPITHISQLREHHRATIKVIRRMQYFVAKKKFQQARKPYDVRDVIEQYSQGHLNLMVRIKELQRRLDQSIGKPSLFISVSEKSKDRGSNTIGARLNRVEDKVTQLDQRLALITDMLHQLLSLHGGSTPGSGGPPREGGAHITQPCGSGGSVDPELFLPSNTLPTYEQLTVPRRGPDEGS

| Structure (SMILES) | activity change, negative = inhibition |
| --- | --- |
| CN(C)CC1Oc2ccccc2OC1(O)c1ccccc1 (configuration not stated) | -30.5% (active) |
| O=C(NC(c1ccc(Cl)cc1)P(=O)(Oc1ccccc1)Oc1ccccc1)OCc1ccccc1 (configuration not stated) | inactive |
